# Measurements reported in the supplement of paper PMC6555819.
# Tests used:
# Assay in all cases: PBM binding z-score (relative to random genomic background probes); higher = stronger binding; sequences stand for … in GC…GCGATTGACAGCGTAGAATGAAGG
# [1] = tested on: PPARg:RXRa DBDmut IVT, anti-RXR (DBD mutation: RXRa K156A/R161A, NR concentration 270 nM, RXRa partner concentration 90 nM)
# Procedure, shortened: (§1)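 Each nuclear receptor dimer, without ligand, was incubated for 1 h on custom Agilent 4×180K protein-binding microarrays. Binding was detected with antibodies against each partner (one per run), and scanned fluorescence was regression-normalized. The binding z-scores are referenced to random human genomic background probes.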
# [2] = tested on: PPARg:RXRa IVT, anti-PPARg (NR concentration 270 nM, RXRa partner concentration 90 nM)
# Procedure, shortened: as §1
# [3] = tested on: PPARg DBDmut:RXRa IVT, anti-PPARg (DBD mutation: PPARg1 K132A/R137A, NR concentration 270 nM, RXRa partner concentration 90 nM)
# Procedure, shortened: as §1
# [4] = tested on: PPARg DBDmut IVT, anti-PPARg (DBD mutation: PPARg1 K132A/R137A, NR concentration 270 nM)
# Procedure, shortened: as §1
# [5] = tested on: PPARg homodimer (NR concentration 180 nM)
# Procedure, shortened: as §1
# [6] = tested on: PXR:RXRa (NR concentration 270 nM, RXRa partner concentration 90 nM)
# Procedure, shortened: as §1
# [7] = tested on: PXR homodimer (NR concentration 270 nM)
# Procedure, shortened: as §1
# [8] = tested on: RARa:RXR (NR concentration 270 nM, RXRa partner concentration 90 nM)
# Procedure, shortened: as §1
# [9] = tested on: RARa homodimer (NR concentration 270 nM)
# Procedure, shortened: as §1
# [10] = tested on: RARb:RXRa (NR concentration 270 nM, RXRa partner concentration 90 nM)
# Procedure, shortened: as §1
# [11] = tested on: RARb homodimer (NR concentration 270 nM)
# Procedure, shortened: as §1
# [12] = tested on: RARg:RXRa (NR concentration 270 nM, RXRa partner concentration 90 nM)
# Procedure, shortened: as §1
# [13] = tested on: RARg homodimer (NR concentration 270 nM)
# Procedure, shortened: as §1
# [14] = tested on: RXRa DBDmut IVT, anti-RXR (DBD mutation: RXRa K156A/R161A, NR concentration 90 nM)
# Procedure, shortened: as §1
# [15] = tested on: RXRa homodimer (NR concentration 180 nM)
# Procedure, shortened: as §1
# [16] = tested on: THRa:RXRa (NR concentration 90 nM, RXRa partner concentration 90 nM)
# Procedure, shortened: as §1
# [17] = tested on: THRa homodimer (NR concentration 90 nM)
# Procedure, shortened: as §1
# [18] = tested on: VDR homodimer (NR concentration 270 nM)
# Procedure, shortened: as §1
Sequence,PBM binding z-score [1],PBM binding z-score [2],PBM binding z-score [3],PBM binding z-score [4],PBM binding z-score [5],PBM binding z-score [6],PBM binding z-score [7],PBM binding z-score [8],PBM binding z-score [9],PBM binding z-score [10],PBM binding z-score [11],PBM binding z-score [12],PBM binding z-score [13],PBM binding z-score [14],PBM binding z-score [15],PBM binding z-score [16],PBM binding z-score [17],PBM binding z-score [18]
ACTATTAGTTGAGACGCGGGCAACCGATAGGTTG,-0.288,-0.175,0.481,0.188,-0.291,-0.299,-0.208,-0.588,-0.0314,0.15,-0.0528,0.00918,0.268,0.153,-0.256,-0.0691,-0.769,0.135
TTTGCTAGGTCAACGATGGTCAGCTAATCTGCTA,4.45,5.11,0.599,0.434,0.874,1.46,-0.501,2.15,-0.298,4.13,3.69,4.05,5.28,1.02,2.67,3.33,1.02,0.00226
CAAACTAGGTCAAGAGCTCAAAGTCCGCTTCCCG,8.17,8.44,4.03,2.91,2.57,1.06,-0.169,2.14,0.0982,3.99,2.98,3.82,4.02,1.34,2.39,2.73,0.891,0.0239
CCTTACGGGTCAAGGTTATAGTACGGGTGGTACG,1.4,3.68,0.554,-0.326,2.79,3.75,0.673,4.68,1.47,4.18,3.37,4.78,4.42,1.09,5.14,3.08,1,1.71
TCTTGTCGATCAAGCAGGTTAAGAAAGCCTGAGT,0.974,0.231,-0.395,0.403,-0.519,0.505,-0.0537,0.33,-0.429,0.222,0.296,-0.133,-0.273,0.138,0.0791,0.127,-0.374,-0.0959
TCGAGTAGGTTACCAATGGGGCATTGAGCTTTCT,3.4,2.69,-0.293,-0.233,-0.0976,0.039,-0.707,0.00376,-0.988,0.917,0.567,1.1,0.221,0.408,0.672,0.145,-0.895,-0.64
ACTTACGGGTCAACGAGGTTGTAGCACGCGTATA,3.1,3.83,2.28,1.73,3.47,4.95,1.29,5.07,0.713,4.04,3.03,5.34,4.57,2.44,5.59,3.38,0.417,2.86
CCTATTAGTTGACCATAAGGGCTACCGAAGCTCG,0.457,0.104,0.267,0.311,1.99,0.0462,0.632,0.373,1.97,0.623,1.04,0.591,0.633,0.659,0.214,0.318,0.305,0.787
TCTGCGAGGTCAACGATGGTCAGCTAATCTGCTA,3.66,4.67,0.567,1.25,3.27,5.4,1.03,5.37,0.126,5.18,4.5,6.57,7.19,3.91,7.18,4.26,2.92,3.6
TCATATAGGTAAATGCTATGTGAAAGTCCGATCT,3.59,2.05,1.25,1.39,0.542,0.621,-0.0684,0.813,1.29,0.304,-0.22,0.473,0.452,1.17,0.894,0.0535,0.0976,0.435
CCTACTGGGCCAAAGGTCATTGAATCCAATGCTC,5.12,6.72,-0.082,0.0276,3.57,5.26,1.68,5.79,0.758,4.52,4.89,5.95,4.83,1.05,6.52,3.56,0.752,2.23
GCTGCTATGTCAGGTTGGTCAGCTAACGGGTACG,0.218,-0.36,-0.641,-1.12,-0.452,-0.319,-0.426,-0.149,-0.632,0.458,0.477,-0.153,0.0688,0.041,-0.315,-0.187,-0.332,-0.186
TCTTGTAGATCAATAGAGGTTAACAAAGTGCGCT,1.65,1.38,0.608,1.56,0.466,3.82,0.45,2,0.875,1.02,1.38,1.11,0.826,0.564,1.68,2.62,-0.415,0.462
ATATGTAGGTTCTCGGGTCATTCAGTTTGCGCAT,4.81,4.65,1.63,2.01,1.96,4.05,8.95,3.37,1.01,2.15,2.61,2.47,1.7,2.28,2.88,3.46,3.29,4.65
CAAACTAGGTCAAAGGTGAAAGTCGAGCCAACCA,8.83,8.9,5.06,3.41,4.11,4.59,0.25,7.31,1.09,4.41,3.44,6.43,4.84,2.14,7.81,3.65,1.03,1.05
TCTATTAGTTGAAGGGCAGCCGACGAGTCCGTTT,2.37,0.427,0.454,1.07,0.963,0.654,0.958,0.447,0.781,1.37,0.841,0.303,0.318,1.74,0.258,0.00646,0.0713,1.27
CCGAGTTGGTTATGGGGCATTCAGGCAACGGTGA,0.136,0.993,-0.435,-0.836,0.998,0.00372,0.402,0.155,0.692,0.288,0.393,-0.17,-0.319,1.14,0.0354,0.111,0.472,0.996
CCTACTGGGCCATCTGGTCATTGATATCAACGTT,3.95,4.15,0.821,0.613,0.5,-0.397,-0.43,-0.692,0.0969,0.606,0.54,0.0182,0.419,-0.267,-0.224,-0.171,0.0962,-0.0886
TCTTGTAGATCCGCAGGTTAAGAAAGCTGGCCAA,1.29,-0.0295,0.383,-0.621,-0.223,0.161,-1.09,0.597,-0.725,0.136,-0.00283,-0.252,-0.631,0.638,0.152,0.0319,-0.513,-0.38
ATCGAAAGGTCGAGGTGAATATAGAGAAAGGGAA,0.454,2.9,1.3,0.685,1.72,2.6,0.39,3.39,1.13,4.2,2.88,4.52,4.51,0.922,4.65,2.95,0.862,0.0536
GCTGCTAGGTCAACTGATGGTCAGGTAAAGCTCG,4.69,4.23,-0.376,-0.724,2.17,1.83,-0.677,3.15,0.327,4.45,3.83,5.13,5.23,1.6,3,3.27,1.76,0.0826
AGAATGAGGTTTTTAAGATCAGGGAATTGCGGTC,0.514,0.257,0.355,-0.0253,-0.582,-0.38,-0.508,-0.216,0.273,0.0304,-0.159,-0.0419,-0.355,0.351,0.0313,0.216,-0.0732,-0.068
CCAGACAGGTGAAAGGTGACTCAGTCTGGTACGC,2.4,3.47,0.243,-0.992,1.3,1.85,0.0178,2.91,0.796,1.96,1.63,2.35,1.15,-0.229,3.18,1.44,0.239,0.14
CGTTCAAGGTCAATGCTAGGTCAGTGAAAGCATT,4.31,4.8,0.872,0.0991,7.93,5.3,1.78,6.62,2.61,5.22,4.78,7.74,7.18,4.09,5.88,4.72,3.33,3.44
TCAGACAGGTGAAGGTAACCCAGGTACGCAGTCG,2.61,2.16,0.501,-0.304,0.633,0.747,0.22,0.961,0.035,1.44,1.25,0.745,0.803,0.992,1.29,1.48,0.57,0.454
ACTAGCAGGCCAAGTATGGGTCACTCAAACAAAG,1.16,1.82,-0.278,-0.249,0.52,0.911,-0.49,1.85,-0.747,1.58,2.24,2.53,1.63,-0.279,1.11,0.976,-0.26,0.0355
ATATGTAGGTTAAGGGTCGTTCAGGTTGGTTCGC,7.55,7.66,3.39,1.59,2.62,3.64,2.22,3.78,2.01,2.33,2.6,2.82,1.63,1.64,3.9,2.48,1.75,2.58
GATACAGGGTCACCTAGAGGCCAGAGTATGGAAA,2.73,4.97,2.46,1.14,3.21,4.54,0.0767,6.04,0.306,4.56,3.89,7.38,5.66,2.02,6.04,3.91,1.32,1.97
CCTACTGGGACAAAGGTCATTGATTCCAATGCTC,5.4,7.14,1.81,1.06,4.59,5.27,2.24,6.06,2,4.45,4.66,5.3,4.6,1.83,5.76,3.57,1.25,2.94
